Laboratory results as given in PubChem BioAssay.
Active and inactive are the calls of the source.

Columns and labels:
Albumin (Bos taurus) = Albumin (Bos taurus) (UniProt P02769); test: compounds binding labelled BSA control protein – biochemical, small-molecule microarray, Alexa647 label, 635/667 nm fluorescence, artefact control for SMM control protein annotation, profiling panel (AID 1118); settings: BSA-A647 binding, fluorescence 635 nm, higher = more signal;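 further: score merges 667 nm emission intensity and signal-to-noise per printed compound spot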
Sequence of Albumin (Bos taurus) (P02769 whole entry, looked up): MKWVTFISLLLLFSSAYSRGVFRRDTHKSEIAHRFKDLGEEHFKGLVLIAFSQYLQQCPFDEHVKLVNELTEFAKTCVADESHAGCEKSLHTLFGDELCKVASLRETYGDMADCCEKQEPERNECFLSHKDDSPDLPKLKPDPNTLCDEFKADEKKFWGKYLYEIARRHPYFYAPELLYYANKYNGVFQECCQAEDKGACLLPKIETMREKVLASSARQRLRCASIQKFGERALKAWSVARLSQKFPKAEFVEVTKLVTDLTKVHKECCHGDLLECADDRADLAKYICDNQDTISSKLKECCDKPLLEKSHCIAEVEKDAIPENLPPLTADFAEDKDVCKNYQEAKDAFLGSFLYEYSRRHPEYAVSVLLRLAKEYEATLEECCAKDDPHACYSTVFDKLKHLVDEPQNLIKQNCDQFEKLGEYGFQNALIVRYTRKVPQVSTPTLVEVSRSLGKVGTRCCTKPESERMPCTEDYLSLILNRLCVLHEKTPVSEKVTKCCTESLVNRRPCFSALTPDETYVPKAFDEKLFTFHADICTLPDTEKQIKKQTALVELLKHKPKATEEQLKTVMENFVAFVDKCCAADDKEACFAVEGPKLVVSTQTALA

[1] = probe aXIP binding to arrayed compounds – biochemical, NeuroSMM set, 635/667 nm fluorescence, primary screen (AID 1119); settings: small-molecule microarray, higher = more signal, called active from +8 up or from −8 down;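 further: probe is the protein aXip251-270 applied at 1 µg/mL to compound-printed slides; binding of probe to printed compounds measured as 667 nm fluorescence plus signal to noise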
[2] = probe aNOTCH3 binding on compound microarray – biochemical, small-molecule microarray, 635/667 nm fluorescence, primary screen (AID 1120); settings: higher = more signal;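 further: probe is a biotin-tagged antibody raised against NOTCH3 rather than NOTCH3 protein; score merges spot fluorescence near 667 nm with spot signal to noise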
[3] = probe aNOTCH2 binding on compound microarray – biochemical, small-molecule microarray, 635/667 nm fluorescence, primary screen (AID 1121); settings: higher = more signal;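 further: score merges feature fluorescence read at 667 nm with its signal to noise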
[4] = biological target: Carbonic anhydrase 2 (Homo sapiens) (UniProt P00918); test: compounds binding carbonic anhydrase 2 – biochemical, small-molecule microarray, Alexa647-labelled CAII, profiling panel (AID 1122); settings: CAII-A647 binding fluorescence, higher = more signal
[5] = COS7 lysate on small-molecule microarray, probe aHis, 635 nm (AID 1123); settings: COS7 cell lysate, fluorescence, higher = more signal;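 further: z-score combines 667nm fluorescence intensity with signal-to-noise per printed compound spot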
[6] = probe aLAP1 signal on lysate-treated microarray – cell lysate, small-molecule microarray, COS7 lysate, primary screen (AID 1124); settings: probe aLAP1, fluorescence, higher = more signal;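 further: lysate comes from COS7 cells expressing LAP1 and is applied at 0.3 µg/mL; score merges spot fluorescence near 667 nm with signal-to-noise over triplicate slides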
Sam68 (KHDRBS1) = test: compounds binding KHDRBS1 protein – biochemical, small-molecule microarray, 635 nm fluorescence, primary screen (AID 1125); settings: higher = more signal;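 further: score merges 667 nm channel intensity with signal to noise over triplicate slides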
[7] = test system: Chordin-like protein 2 (CHRDL2); test: compounds binding chordin-like 2 – biochemical, small-molecule microarray, 635 nm fluorescence, primary screen (AID 1126); settings: fluorescence 635 nm, higher = more signal;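 further: printed compound slides probed with Chrdl2 protein at 4 µg/mL for 1 h at 4 C; score merges 667 nm emission intensity with signal to noise over three replicate slides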
[8] = biological target: Concanavalin-A (Canavalia ensiformis) (UniProt P02866); test: compounds binding concanavalin A lectin – biochemical, small-molecule microarray, Alexa647 label, 635 nm, artefact control for SMM control protein annotation, primary screen (AID 1127); settings: ConA-A647 binding fluorescence, higher = more signal;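 further: z combines 667 nm emission intensity with signal-to-noise across three replicate slides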
Sequence of Concanavalin-A (Canavalia ensiformis) (P02866 whole entry, looked up): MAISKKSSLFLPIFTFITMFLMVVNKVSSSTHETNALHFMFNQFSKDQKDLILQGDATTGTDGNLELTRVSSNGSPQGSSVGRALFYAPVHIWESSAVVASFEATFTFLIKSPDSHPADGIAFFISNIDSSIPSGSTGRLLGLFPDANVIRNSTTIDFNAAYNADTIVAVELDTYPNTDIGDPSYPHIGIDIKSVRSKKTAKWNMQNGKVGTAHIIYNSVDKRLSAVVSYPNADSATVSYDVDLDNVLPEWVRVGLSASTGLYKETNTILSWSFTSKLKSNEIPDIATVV

SMILES | composite z-score (Albumin (Bos taurus)) | composite Z-score [1] | composite z-score [2] | composite z-score [3] | composite z-score [4] | composite z-score [5] | composite z-score [6] | composite z-score (Sam68 (KHDRBS1)) | composite z-score [7] | composite z-score [8]
COC(=O)[C@]1(Cc2ccccc2N=[N+]=[N-])N=C(c2ccc(OCCCO)cc2)O[C@@H]1c1ccccc1N=[N+]=[N-] | 0.308 | -0.47 (inactive) | -0.0976 | -0.148 | 0.595 | 0.794 | 0.405 | -0.255 | -0.153 | 0.725
COC(=O)[C@@]1(Cc2ccc(F)cc2)[C@H]2c3cc(C(=O)N(C)C)n(CCc4ccccn4)c3C[C@H]2CN1C(=O)c1ccccc1 | -0.0737 | 0.004 (inactive) | 1 | 0.2 | 0.827 | 2.75 | 0.52 | 1.29 | -0.464 | 0.542
O=C1O[C@@H](c2ccccc2)[C@@H](c2ccccc2)N2[C@@H](c3ccc(OCCO)cc3)[C@]3(C(=O)Nc4ccccc43)[C@@H](C(=O)Nc3nc4ccccc4s3)[C@H]12 | 0.915 | 0.755 (inactive) | 0.372 | -0.0028 | 0.593 | 2.45 | 0.262 | 1.3 | 0.477 | 1.11
COCCOC(=O)N1C(=O)[C@@]2(c3cc(C#CCNC(N)=O)ccc31)[C@H](c1ccc(OCCO)cc1)N1[C@H](c3ccccc3)[C@H](c3ccccc3)OC(=O)[C@H]1[C@@H]2C(=O)N1CCc2cc(OC)c(OC)cc2C1 | -1.03 | -0.0505 (inactive) | 0.112 | -0.0349 | 0.22 | 0.592 | 0.127 | 0.498 | 0.756 | 0.878
C#CCN(C(/C=C/c1ccccc1)CO)C(C(=O)O)c1ccccc1 (stereo not given) | -0.56 | 0.535 (inactive) | -0.389 | -0.181 | -0.199 | -0.21 | -0.0599 | -1.12 | 0.0041 | 0.0529
COCCOC(=O)N1C(=O)[C@@]2(c3cc(C#CCC(C(=O)OC)C(=O)OC)ccc31)[C@H](c1ccc(O)cc1)N1[C@H](c3ccccc3)[C@H](c3ccccc3)OC(=O)[C@H]1[C@@H]2C(N)=O | 0.47 | 1.07 (inactive) | -0.0647 | 0.0232 | 0.438 | 1.2 | 0.647 | 1.31 | 0.778 | 0.859
O=C1OCCC=C[C@H]2OC34C=CCN(Cc5ccccc5)C(=O)[C@H]3N(CCCCCO)C(=O)[C@@H]4C12 (stereo not given in full) | 0.863 | 0.452 (inactive) | -0.28 | -0.173 | 0.763 | 2.1 | 0.743 | 0.954 | -1.32 | -0.262
[N-]=[N+]=NCc1ccccc1[C@H]1OC(c2ccc(OCCCO)cc2)=N[C@@]1(CCS(=O)(=O)c1ccccc1)C(=O)N1CCOCC1 | 1.05 | 1.09 (inactive) | 0.515 | 0.268 | 0.819 | 3.05 | 0.362 | 1.3 | -0.584 | 1.11
Cc1ccc(S[C@]2(C(=O)NCCN3CCOCC3)CC(=O)N(Cc3cc(C(F)(F)F)cc(C(F)(F)F)c3)[C@@H]2c2ccc(CO)cc2I)cc1 | 0.59 | -1.18 (inactive) | -0.214 | -0.164 | 0.661 | 0.373 | -0.0586 | 0.134 | -1.16 | -0.13
Cc1ccc(S[C@]2(C(=O)NC3CC3)CC(=O)N(C3CCCCC3)[C@@H]2c2ccc(CO)cc2I)cc1 | 0.599 | -0.186 (inactive) | 0.0426 | -0.123 | 0.408 | 1.31 | 0.396 | 1.28 | 0.0261 | 0.896
CCOc1cc(C(O)C2C=CC3C(=O)N(c4ccccc4)C(=O)C3N2Nc2ccc([N+](=O)[O-])cc2)ccc1O (stereo not given) | 0.839 | -0.014 (inactive) | 0.0488 | -0.0666 | 0.865 | 1.78 | 0.502 | 0.874 | -0.136 | 0.548
O=C1OCCC=C[C@H]2OC34C=CCN(Cc5ccccc5)C(=O)[C@H]3N(CCCO)C(=O)[C@@H]4C12 (stereo not given in full) | 0.117 | -0.241 (inactive) | -0.275 | -0.164 | 0.897 | 0.0967 | -0.322 | -1.22 | -0.229 | -0.731
CN1C=C(C(=O)OCCS(C)(=O)=O)C(C(=O)OCCS(C)(=O)=O)=CC(CCCO)=CC1C1CC1 (stereo not given) | 0.846 | -0.561 (inactive) | -0.0613 | -0.108 | 0.826 | 0.606 | -0.0075 | -0.0704 | -0.705 | 0.183
COc1ccc(C#Cc2ccc3c(c2)[C@]2(C(=O)N3)[C@H](C(=O)NC[C@H](O)c3ccccc3)[C@H]3C(=O)O[C@H](c4ccccc4)[C@H](c4ccccc4)N3[C@@H]2c2ccccc2OCCO)cc1 | 0.566 | 0.29 (inactive) | 0.175 | -0.0157 | 0.575 | 1.8 | 1.03 | 1.29 | 0.469 | 1.14
COc1ccc(C#Cc2ccc3c(c2)[C@]2(C(=O)N3)[C@H](c3ccc(O)cc3)N3[C@H](c4ccccc4)[C@H](c4ccccc4)OC(=O)[C@H]3[C@@H]2C(=O)N2CCCCCCC2)cc1 | 0.814 | 5.12 (inactive) | 1.84 | 0.939 | 0.504 | 3.27 | 0.998 | 1.31 | 1.23 | 1.14
COCCCNC(=O)[C@@]1(CCC(=O)OC(C)(C)C)N=C(c2ccc(OCCCO)cc2)O[C@H]1c1ccccc1CN=[N+]=[N-] | 0.642 | -0.371 (inactive) | 0.433 | 0.0716 | 0.577 | 3.34 | 1.53 | 1.26 | -0.105 | 0.8
